Results reported in ChEMBL document CHEMBL3988442, “University of Dundee, Small-Polar-MMV Screening Library” (2021).
In all, about 48,000 compounds went through this assay and about 13,000 (27%) showed an effect of 50% or more. The list shows a part of the results.

Tested on: Wolbachia pipientis
Assay: Anti-Wolbachia Cell-Based Screen
Format: functional
Set-up: scale not given: in the data most compounds retested in dose-response had high values
Conditions: 5 µM

SMILES | Percent Effect [%]
CCOCC(=O)N1CCC(C(O)c2ccc(F)cc2)CC1 (configuration not stated) | -2.843
Cc1cc(C(=O)N2C[C@H](CO)C[C@H](CN3CCOCC3)C2)cnc1C | 8.759
CC(=O)N1N=C(c2ccccc2)OC1C(=O)NCCc1ccc(O)cc1 (configuration not stated) | 114.8
NC(=O)CC1CCN(C(=O)NCc2ccc(-c3ccn[nH]3)cc2)CC1 | 131.5
CCCc1nc(C(=O)NC(COC)c2ccnn2C)cs1 (configuration not stated) | 113.9
O=C(NCc1ccccc1OCCO)Nc1ccc2c(c1)CCC2 | 17.01
CCCc1n[nH]c(C2CN(Cc3nnc(C4CC4)n3C)CCO2)n1 (configuration not stated) | -1.998
CC(C)c1nc(C2CCCN2C(=O)c2nccnc2N)no1 (configuration not stated) | -0.7868
CC1CCN(C(=O)Cc2ccc(S(=O)(=O)C(F)F)cc2)CC1 | 3.078
CC(C)c1nnc2n1CCN(Cc1csc(CC(=O)N(C)C)n1)C2 | -25.19
O=C(O)c1cc(S(=O)(=O)Nc2cc(F)ccc2F)cc2c1OCCO2 | 0.9161
Cn1nc(C#N)c2c1CN(C(=O)c1ccnnc1)CCC2 | -0.2276
O=C(c1ccc[nH]1)N1CCCC(c2cc(C(F)(F)F)[nH]n2)C1 (configuration not stated) | -9.471
CCN(C(=O)CN1CCCC1c1cc(C)no1)c1ccccc1C (configuration not stated) | -1.91
Cc1ccc(CN2Cc3ccccc3O[C@]3(CC[C@H](CO)CC3)C2)s1.Cl | 116.6
COc1ccc(-n2nnc(C(=O)NCC3CCCCC3)n2)cc1 | -6.383
NC(CC1CCCC1)c1ccc(Oc2ccccc2)cc1 (configuration not stated) | -4.539
Cc1cccc(NC(=O)c2cncc(C3CCNCC3)n2)n1 | 105
COc1ccc(NC(=O)CCn2nc(-c3cccs3)oc2=O)cc1OC | 106
O=C(NCc1cnn2ccccc12)NC1CCCC1 | -4.156
Cc1cc(C)n(CC(C)NCCn2nc(C)c(Cl)c2C)n1 (configuration not stated) | 9.985
O=S(=O)(C1CC1)N1CCCC2(COCCN(c3nncs3)C2)C1 (configuration not stated) | 1.243
O=C(c1ccc(Cl)cc1)N1CCn2c(nn(-c3ccc(Cl)cc3)c2=O)C1 | 107.9

SMILES | Percent Effect [%]
CC(C)C(C(=O)N1CCCN(c2cccnn2)CC1)n1cncn1 (configuration not stated) | 101.3
CN(C)Cc1cnc(C2CCN(C(=O)c3cccc(Cl)c3)C2)[nH]1 (configuration not stated) | 128.9
Fc1cnc(N2CCn3cc(CNc4ccccn4)nc3C2)nc1.O=C(O)C(F)(F)F.O=C(O)C(F)(F)F | -14.44
CC(C)(C)OC(=O)N1CCCN(c2nnc(C3CC3)s2)CC1 | 1.365
CCS(=O)(=O)N1CCC2(CCC(N3CCCC3)c3ccccc32)CC1.O=C(O)C(F)(F)F (configuration not stated) | 6.992
O=C(c1ccco1)N1CC(S(=O)(=O)c2ccc(Cl)cc2)C1 | 72.73
CCCc1cnc(C)nc1NC(C)Cc1cnccn1 (configuration not stated) | -13.48
CCc1ccc(C2NCCc3cc4c(cc32)OCCO4)cc1 (configuration not stated) | 132.5
CN(C(=O)Cc1ccc2c(c1)OCCO2)C1CCCCC1 | -4.303
CC1CN(C)CCN1Cc1cccc(C(=O)NCc2ccco2)c1 (configuration not stated) | 11.16
CC(O)C1CCN(Cc2nccn2CC(F)(F)F)CC1 (configuration not stated) | -9.918
COCCN(CC1CCCN(C2Cc3ccccc3C2)C1)C(=O)COC (configuration not stated) | -1.224
Cn1c(Cn2ccnc2)nnc1C1CCCN(CC(C)(C)C)C1 (configuration not stated) | -0.4988
Nc1ncccc1C(=O)NCc1cccc(Br)c1 | 158
CCOc1ncccc1C(=O)N1CC=C(c2ccc(O)cc2)CC1 | 32.78
CN(Cc1cc(C2CC2)on1)C(=O)CN1C(=O)OC(C)(C)C1=O | -4.246
COCc1noc(Cn2ccc3ccccc3c2=O)n1 | -17.57
CO[C@H]1CN(C(=O)c2nc(-c3ccccc3)[nH]c2C)CC[C@H]1N | 99.21
CCCC1(CO)CCCN(C(=O)CNC(N)=O)C1 (configuration not stated) | 100.2
CCOc1cccc(CCNC(=O)Cc2ccn[nH]2)n1 | -27.67
O=C(NCCn1cc(Cl)cn1)C1CCN(C(=O)C2CC2)CC1 | 13.04
Cc1nn(-c2ccccc2)c(C)c1-c1ccnc(N2CCC(O)CC2)n1 | -6.995
CCc1nc(NCCCOC)c2c(n1)c(C)nn2C | 12.69

SMILES | Percent Effect [%]
c1cnnc(N2CCCC2CNCc2nc3ccccc3o2)c1 (configuration not stated) | 8.977
Cn1ccc(C(=O)NC2CCC23CCN(Cc2cnn(C)c2)CC3)c1.O=C(O)C(F)(F)F (configuration not stated) | 118.5
CC(C)(NCC(=O)N1CCCC(C(N)=O)C1)c1ccc(Cl)cc1 (configuration not stated) | 1.343
Cc1cc(C(=O)N(C)Cc2cnn(C)c2)c(NC(=O)C(C)(C)C)s1 | -6.693
CNC(=O)[C@@H]1C[C@@H](N)CN1Cc1cc2cc(C)cc(C)c2[nH]c1=O | 3.33
O=C(CCC(=O)N1CCC(Cc2ccc(CO)cc2)C1)c1ccccc1 (configuration not stated) | -6.413
COCCCC1CCCCN1S(=O)(=O)c1cccc(C#N)c1 (configuration not stated) | 99.73
O=C(Cc1ccsc1)N1CCCC(CNS(=O)(=O)Cc2ccccc2)C1 (configuration not stated) | -10.03
CN(C)CCN1CC2(CCCN(c3ncc(Cl)cc3F)C2)CCC1=O (configuration not stated) | 4.533
CC(C)(C)C(=O)N1CCCC1c1ccc(C(=O)N2CCOCC2)s1 (configuration not stated) | -16.89
c1ccc(-c2ncc(CNC3CCc4ncnn4C3)cn2)cc1 (configuration not stated) | 5.444
CC1CCCCN1C(=O)c1cn(-c2ccc(C(F)(F)F)cn2)nn1 (configuration not stated) | -15.67
c1cnn(CC2CN(Cc3nc(-c4ccsc4)no3)CCO2)c1 (configuration not stated) | -8.782
COCC(C)NC(=O)c1cc(Br)c2c(c1)OCCO2 (configuration not stated) | -1.818
Cc1cc(CN(C)C(=O)c2ccc(F)cc2F)no1 | 11.87
CN(CC1COc2ccccc2O1)C(=O)NCCCn1ccnc1 (configuration not stated) | -8.094
CN(C)CC(=O)N1CCC2(CCc3cc(-c4cccnc4)ccc32)CC1.O=C(O)C(F)(F)F.O=C(O)C(F)(F)F | 1.059
CN(C)c1cc(CNC(=O)c2cccnc2O)ccn1 | 123.9
O=C(c1ccoc1)N1CCCC1C1CCN(Cc2ccccc2)CC1 (configuration not stated) | -51.53
Cc1nc(CN2CCN(C(=O)c3sccc3C3CC3)CC2)oc1C | 120.2
O=C1NCCN1C1CCN(Cc2nc(-c3ccsc3)no2)CC1 | 100.1
Cn1cccc1C(=O)N1CC[C@@H]2[C@@H]1CC(=O)N2CC1CCOCC1 | -5.807
CNC(=O)C1Cc2ccccc2CN1CCC#N (configuration not stated) | -3.828

SMILES | Percent Effect [%]
COc1ccc(C2CC(=O)c3c(O)cc(O)cc3O2)cc1O (configuration not stated) | -2.499
CCOc1cccc(CNC(=O)NC2CC=CC2)c1OC(F)F | 3.017
C=Cc1cccc(CN2C[C@@H](CN(C)CC)[C@@H](CO)C2)c1 | -5.546
COc1ccc(CCN2CCCC(Cn3nc(C)nc3C)C2)cc1 (configuration not stated) | 9.645
CCNc1ncc(C(=O)NCCc2csc(CSC)n2)cn1 | -1.673
CCc1cnc(C)nc1NCCC(=O)N1CCC(C)CC1 | -0.3722
Cc1ccc2c(c1)OC(C)CN2C(=O)CCc1cscn1 (configuration not stated) | -1.954
O=C(O)c1cccnc1CN1CCCCC1CCc1cccs1 (configuration not stated) | 113
NC(=O)C1CCN(C(=O)c2cccc(CN3CCOCC3)c2)CC1 | -12.72
COc1cc(N2CCC3(CC2)OCC(=O)NC3C)ncn1 (configuration not stated) | 115.6
COCC(=O)NCCC(=O)N1CCN(S(=O)(=O)c2ccc(Br)cc2)CC1 | 15.42
COCCO[C@H]1CCN(Cc2cccnc2)[C@H]1Cc1cccnc1.O=C(O)C(F)(F)F.O=C(O)C(F)(F)F.O=C(O)C(F)(F)F | 107.4
Cc1nc(CN2CCN(C(=O)c3c(C)noc3C)CC2)cs1 | -5.34
Cc1cnc(Cn2cc(-c3cccc(C(C)N(C)C)c3)nn2)cn1 (configuration not stated) | -24.3
CC(=O)N1CCO[C@@H]2CN(Cc3ccccc3F)C[C@@H]2C1.O=C(O)C(F)(F)F | 102.5
c1c(CN2CCOCC2)nc2n1CCN(CC1CC1)C2 | 101.8
COCC(O)CNC(=O)c1coc(COc2ccc3sc(C)nc3c2)n1 (configuration not stated) | -2.868
Cc1ccc(CS(=O)(=O)NCc2ccco2)cc1 | 3.7
CCN1C(=O)C[C@@H]2[C@@H]1CCN2S(=O)(=O)c1cccc(C)c1 | -32.48
Cc1cc(-c2ccccc2C(=O)O)nc(C2CCCN(C)C2)n1 (configuration not stated) | 123
O=S(=O)(Nc1cnc(N2CCCC2)nc1)c1ccc(OC(F)(F)F)cc1 | 113.1
CC(C)Cc1nc(CN2CC(=O)N(C)c3ccccc3C2=O)no1 | -12.92
Cc1nn(C)c(C)c1C1CCCN1Cc1cccc(C(N)=O)c1 (configuration not stated) | 1.349
